# Assay outcomes as filed in PubChem.
# Rows were chosen to be rich in hits. Some 1.2% of all compounds tested hit in one or more screens of this group.
# KCNH2 3.1 block: qHTS for Inhibitors of KCHN2 3.1: Mutant qHTS; Potassium voltage-gated channel subfamily H member 2, brain isoform KCNH2 3.1 (human); U2OS KCNH2 3.1, thallium flux FluxOr; stronger effect = lower value; activity change, % (tested at about 1.8 µM); 340,000 tested, 0.95% active;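 active = maximum activity change below -70%; inconclusive = maximum activity change from -70% to -50%; inactive = maximum activity change above -50%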;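 note: thallium influx rate constant from kinetic fluorescence after stimulation buffer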
#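 Steps: virus added to U2OS suspension (4 h, RT, dark); medium with 10% FBS added, cells plated, 37 C overnight; FluxOr/Red40 loading buffer 45 min RT; stimulation buffer, 2 min kinetic read; rate constant normalized.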
# hERG WT inh: qHTS for Inhibitors of KCHN2 3.1: Wildtype qHTS; Voltage-gated inwardly rectifying potassium channel KCNH2 (Homo sapiens), Q12809; 340,000 tested, 0.37% active; U2OS, BacMam KCNH2, thallium flux FluxOr; stronger effect = lower value; activity change, % at 1.84 µM;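 active = maximum activity change below -70%; inconclusive = maximum activity change between -70% and -50%; inactive = maximum activity change above -50%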
# Target sequence (Q12809 whole entry, looked up): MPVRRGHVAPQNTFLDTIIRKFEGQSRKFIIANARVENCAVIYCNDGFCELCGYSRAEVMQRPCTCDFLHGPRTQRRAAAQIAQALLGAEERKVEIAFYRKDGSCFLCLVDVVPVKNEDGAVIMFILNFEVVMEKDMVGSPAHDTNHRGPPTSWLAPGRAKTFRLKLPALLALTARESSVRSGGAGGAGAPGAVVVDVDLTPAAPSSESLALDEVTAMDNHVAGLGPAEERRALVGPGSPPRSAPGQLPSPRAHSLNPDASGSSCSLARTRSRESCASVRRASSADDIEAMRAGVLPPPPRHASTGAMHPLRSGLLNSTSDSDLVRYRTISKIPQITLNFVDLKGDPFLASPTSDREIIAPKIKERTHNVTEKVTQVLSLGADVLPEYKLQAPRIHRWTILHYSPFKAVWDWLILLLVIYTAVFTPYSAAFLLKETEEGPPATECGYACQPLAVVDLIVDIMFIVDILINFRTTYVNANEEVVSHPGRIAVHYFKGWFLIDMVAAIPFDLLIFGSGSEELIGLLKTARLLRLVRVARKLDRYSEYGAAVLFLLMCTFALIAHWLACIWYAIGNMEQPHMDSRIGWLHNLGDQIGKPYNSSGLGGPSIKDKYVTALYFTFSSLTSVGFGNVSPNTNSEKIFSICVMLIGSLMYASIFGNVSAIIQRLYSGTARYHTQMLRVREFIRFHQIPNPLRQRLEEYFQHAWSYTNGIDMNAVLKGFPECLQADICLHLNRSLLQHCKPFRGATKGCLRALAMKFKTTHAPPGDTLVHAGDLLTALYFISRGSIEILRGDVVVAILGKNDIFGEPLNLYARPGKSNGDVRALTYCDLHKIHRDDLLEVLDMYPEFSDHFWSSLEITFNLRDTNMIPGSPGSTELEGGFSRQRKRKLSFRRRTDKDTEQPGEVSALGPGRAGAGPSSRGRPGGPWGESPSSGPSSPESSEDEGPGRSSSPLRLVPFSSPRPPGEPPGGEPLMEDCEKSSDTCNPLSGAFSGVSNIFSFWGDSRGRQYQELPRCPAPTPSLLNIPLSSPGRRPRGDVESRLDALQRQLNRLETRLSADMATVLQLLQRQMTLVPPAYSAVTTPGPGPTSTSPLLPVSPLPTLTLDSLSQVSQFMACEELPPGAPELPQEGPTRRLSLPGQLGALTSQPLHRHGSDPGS
#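 U2OS cells were transduced with wild-type KCNH2 virus (2.03 x 10^8 / mL) for 4 h at room temperature, then cultured overnight at 37 C. Thallium flux was read with FluxOr dye. Rate constants were normalized to DMSO controls.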
# KinaseGlo FLuc: Counterscreen for Luciferase (Kinase-Glo TM) Inhibition | Potency, µM (series often up to 38.3 µM), inactives show top-dose activity change, negative = inhibition, usual class: inhibitors | Luciferin 4-monooxygenase (Photuris pensylvanica), Q27757 | Kinase-Glo luciferase, ATP luminescence, 8 min | 200,000 tested, 0.28% active; active = well fitted inhibition curve with a large enough effect; inconclusive = small, poorly fitted or top-dose-only effect; note: potency is the fitted concentration of half-maximal effect; nearly all actives have a fitted effect of over 60% in size
#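 Compounds were added to a substrate mix at pH 7.2 (50 mM imidazole, 10 uM ATP, within the enzyme's linear range), followed by Kinase-Glo detection reagent; luminescence was measured after 8 minutes at ambient temperature.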
# The depositor's hits bear a star; ? = inconclusive; . = no result shown; [ ] = remark or other dose. % is set by controls: 0 for no effect and ±100 for the full control effect.
SMILES,KCNH2 3.1 block,hERG WT inh,KinaseGlo FLuc
COC(=O)c1ccc(C23CC4(C2)[C@H](CN(CC2CCCCC2)[C@@H]4c2ccccc2)C3c2ccc(Cl)nc2)cc1 (some centres not stated),-11,-7,3%
CS(=O)(=O)c1ccc2nc(NC(=O)c3ccc(Cn4cc(Br)cn4)o3)sc2c1,-95*,-6,.
CCCCn1c(N)c(N(CCOC)C(=O)c2cccc(N3C(=O)c4ccccc4C3=O)c2)c(=O)[nH]c1=O,-2,-3,.
CCCN1CCC(N(CCc2ccccc2)Cc2ccccc2)CC1,-75*,-20,.
CCN(CC)CCNS(=O)(=O)c1ccc(Cl)cc1,-6,-2,-4%
OC(COCc1ccc(Cl)cc1)CN1CCN(CC(O)COCc2ccc(Cl)cc2)CC1 (configuration not stated),-88*,2,3%
Nc1c(OCC(=O)O)ccc2cc(S(=O)(=O)O)ccc12,.,.,0%[7.66 µM]
CCc1cccc(NC(=O)CN(c2ccc(C)cc2)S(=O)(=O)c2c(C)noc2C)c1,12,5,.
COc1ccccc1-n1cnc2cc(C(=O)NC3CCCC3)ccc21,-91*,-14,1%
CCOc1ccc(/C=C2\SC(=S)N(N3C(=O)C4CC4C3=O)C2=O)cc1 (configuration not stated),-99*,-6,1%
COc1ccc(C2(C)NC(=O)N(CC(=O)c3cc(C)n(C4CC4)c3C)C2=O)cc1OC (configuration not stated),19,-13,.
Cc1ccc(S(=O)(=O)N(CC(=O)Nc2ccccc2)C(=O)N2CCN(C)CC2)cc1,-20,-9,.
CCN1CCCC1CN(Cc1cc2ccc(C)cc2[nH]c1=O)C(=S)Nc1ccc(OC)cc1 (configuration not stated),-48,-36,3%
O=C(NNC(=O)c1cc(S(=O)(=O)N2CCOCC2)ccc1Cl)c1ccc(F)cc1,8,-5,.
CC(C)(C)c1cc(CP(=O)(c2ccccc2)c2ccccc2)cc(C(C)(C)C)c1O,-18,?,.
O=C(Nc1ccc(N2CCN(C(=O)c3ccc(Cl)cc3)CC2)cc1)c1ccc(Br)o1,-90*,-7,1%
CCOC(=O)C1(Cc2cccc(F)c2)CCN(Cc2cnc(C)s2)CC1,-1,-2,2%
CN1CCC(=O)N([C@H](CSc2ccccc2)c2ccccc2)CC1,-124*,13,.
CC1=CC2C(C3C=CC2(C)C(=O)C3(C)O)C(C)(O)C1=O (configuration not stated),23,-23,.
Cc1ccc(CCNC(=O)CCS(=O)(=O)c2cc3c(cc2C)NC(=O)CO3)cc1,-30,3,.
O=C(CSc1nc2ccccc2c(=O)n1Cc1ccco1)N1CCCCCC1,-81*,-8,1%
CCN1CCN(CCC(=O)Nc2cccc(C)c2)CC1,-20,5,.
Cc1ccccc1C(=O)Nc1ccnn1C1CCN(Cc2cccnc2)CC1,2,2,.
Cc1c(CN2CCC(n3nccc3NC(=O)C3CC3)CC2)[nH]c2ccccc12,-74*,-21,.
c1cc(C2CCCCC2)ccc1Oc1nc(N2CCOCC2)nc(N2CCOCC2)n1,-71*,3,-3%
SMILES,KCNH2 3.1 block,hERG WT inh,KinaseGlo FLuc
CCOCCCNC(=O)c1ccc(OC)c(OC2CCN(C(C)C)CC2)c1,4,-13,.
COc1ccccc1/C=C/CN1CCCC(CO)(CCc2ccccc2)C1 (configuration not stated),-75*,-26,.
Clc1ccccc1OCCCCN1CCCCC1,-1,14,.
CCN(C(=O)COn1nnc2ccc(S(=O)(=O)N(C)C)cc21)C1CCS(=O)(=O)C1 (configuration not stated),-1,21,.
O=C(CN1CCN(Cc2ccccc2)CC1)N/N=C/c1ccccc1F,-1,-9,.
Cc1c(C(=O)O)c(O)cc2c1C(=O)c1c(O)c([C@@H]3O[C@H](CO)[C@@H](O)[C@H](O)[C@H]3O)c(O)c(O)c1C2=O,-27,4,.
O=C(N/N=C/c1ccccc1)c1[nH]ncc1Br,13,3,6.3µM*
COc1ccc(N(C(=O)c2cnccn2)C(C(=O)NC2CCCCC2)c2cc(OC)c(OC)c(OC)c2)cc1 (configuration not stated),1,0,.
N#CC1(Cc2ccccc2)c2ccccc2C=CN1C(=O)c1ccccc1 (configuration not stated),6,5,-3%
O=C(Nc1cccc2ccccc12)/C(=C\c1cccc([N+](=O)[O-])c1)NC(=O)c1cccs1,-86*,-103*,-1%
COc1ccccc1OCC(=O)Nc1nc(C)c(C)s1,-75*,18,.
COc1ccc(NC(=O)CC(C)NCCCN2CCCC2=O)cc1 (configuration not stated),7,-333*,.
